Screening results (PubChem)
MCF10A rerep: A quantitative high throughput screen for small molecules that induce DNA re-replication in MCF 10a normal breast cells; 350,000 compounds, 2.9% hits; MCF 10A DNA re-replication, Hoechst nuclear intensity, 48 h; Potency, µM (highest dose often 46.1 µM), for inactives: top-dose activity, positive = re-replication, usual class: activators; further: potency means the concentration at half of the fitted maximal effect; % of control where 0% means no effect; nearly all actives have a fitted effect of over 50% in size
SW480 rereplic: A quantitative high throughput screen for small molecules that induce DNA re-replication in SW480 colon adenocarcinoma cells; SW480 DNA re-replication, Hoechst DNA content imaging, 48 h; 340,000 compounds, 1.8% hits; AID 624297, 2012; Potency, µM (highest dose often 46.1 µM), without a hit: top-dose re-replication activation, hits mostly activators; further: potency means the concentration at half of the fitted maximal effect; % of control where 0% means no effect; nearly all actives have a fitted effect of over 55% in size
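Image-based DNA-content assay: after two days of treatment, nuclei were labelled with the DNA dye Hoechst and imaged, and hits were compounds raising the count of nuclei showing high fluorescence intensity.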
Gal4-VP16 FLuc: VP16 counterscreen qHTS for inhibitors of ROR gamma transcriptional activity; Drosophila S2 Gal4-VP16 UAS-luciferase, luminescence, 20 h; Potency, µM (top dose mostly 53.6 µM), for inactives: at the highest dose activity, negative = inhibition, actives largely listed as inhibitors; 310,000 compounds, 3.5% hits;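 further: Gal4-VP16 expression switched on by copper sulfate through the metallothionein promoter; potency means the concentration at half of the fitted maximal effect; on the % scale 0 is the no-effect control and ±100 the full control effect; nearly all actives have a fitted effect of over 50% in size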
RORgamma inh: qHTS for inhibitors of ROR gamma transcriptional activity; Nuclear receptor ROR-gamma (Mus musculus), P51450; Drosophila S2 Gal4-RORgamma UAS-luciferase reporter, 20 h; Potency, µM (top dose mostly 53.6 µM), for inactives: at the highest dose activity change, negative = inhibition, hits mostly inhibitors; 310,000 compounds, 5.4% hits; further: potency means the concentration at half of the fitted maximal effect; on the % scale 0 is the no-effect control and ±100 the full control effect; nearly all actives have a fitted effect of over 60% in size
Target sequence (P51450 whole entry, looked up, the tested form may be a part): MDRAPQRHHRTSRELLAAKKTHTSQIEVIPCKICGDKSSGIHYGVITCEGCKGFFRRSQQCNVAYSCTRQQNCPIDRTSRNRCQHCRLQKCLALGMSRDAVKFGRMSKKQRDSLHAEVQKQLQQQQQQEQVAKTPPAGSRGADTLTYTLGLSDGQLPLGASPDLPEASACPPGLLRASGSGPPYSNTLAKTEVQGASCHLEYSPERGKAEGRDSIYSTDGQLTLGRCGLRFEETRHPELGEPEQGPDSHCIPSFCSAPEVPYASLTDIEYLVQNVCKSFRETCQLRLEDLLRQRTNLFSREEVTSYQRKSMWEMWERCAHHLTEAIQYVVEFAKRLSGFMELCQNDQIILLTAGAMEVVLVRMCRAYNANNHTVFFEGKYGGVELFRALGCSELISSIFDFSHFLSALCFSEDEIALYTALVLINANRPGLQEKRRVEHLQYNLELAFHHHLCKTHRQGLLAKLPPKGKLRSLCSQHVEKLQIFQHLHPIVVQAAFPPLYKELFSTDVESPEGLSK
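In this cell-based reporter format, copper sulfate (700 uM final) drives Gal4–ROR gamma fusion expression from a metallothionein promoter in Drosophila Schneider cells; compounds preincubated 1 hr, reporter read after 20 hr at ambient temperature.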
IL-1B inflam inh: qHTS for Inhibitors of Inflammasome Signaling: IL-1-beta AlphaLISA Primary Screen | activity change, % at 57.5 µM | AID 743279, 2014 | THP-1 LPS/ATP IL-1B secretion, AlphaLISA, 16 h; hits give low values | 360,000 compounds, 4.7% hits; in the data active means activity change below about -50%; inconclusive means mostly about -30% to -49%; further: on the % scale 0 is the no-effect control and ±100 the full control effect
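Secreted IL-1B measured by AlphaLISA bead assay after 16 h compound exposure of THP-1 cells; compounds (final up to 57.5 uM) added 1 h before LPS (250 ng/mL) and ATP (1.25 mM) stimulation; lower signal means less secretion.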
Starred values were filed as active, the others as inactive; ? = inconclusive; . = no result shown; [ ] = remark or other dose. A selection: hits, their analogues and other compounds. The true share with any hit is near 11%. Unless noted, the call rests on the fitted dose curve; in most records, active means well fitted curve in the direction sought with a large enough effect; inconclusive means small, poorly fitted or top-dose-only effect, or another doubt; inactive means no such curve, though single readings can be large; an effect the other way counts as inactive or inconclusive.

SMILES	MCF10A rerep	SW480 rereplic	Gal4-VP16 FLuc	RORgamma inh	IL-1B inflam inh
Nc1nc(CN2CCC(Cc3ccccc3)CC2)nc(Nc2ccccc2)n1	2.8%	5.7%	-26.1%	10µM*	?
Cc1ccn2cc(C34CC5CC(CC(C5)C3)C4)nc2c1	?	20.6µM*	?	?	-23.0
O=C(Nc1ccccc1)N1CCCC1	11.1%	-4.0%	-3.5%	23.5%	-1.1
CCC(c1ccc(O)c(O)c1)C(CC)c1ccc(O)c(O)c1 (stereo not given)	-12.8%	10.3µM*	.	.	-98.8*
COC(=O)c1cnn(-c2ccccc2)c1/C=N/NC(=S)Nc1ccccc1	1.1%	2.7%	3.55µM*	0.891µM*	90.8
CCOC(=O)[C@H]1[C@H]2COc3ccc(Br)cc3[C@@H]2N2C(=O)N(c3ccccc3)C(=O)[C@@]12C	8.2%	3.7%	.	.	23.2
CCOC(=O)C1(C)CCN1C(=O)COc1ccc(C(C)(C)C)cc1 (stereo not given)	.	.	.	.	33.3
CCCCCCN(C(=O)CCCCCN1C(=O)NC(c2ccccc2-c2ccccc2)C(C(=O)OCc2ccccc2)=C1C)C(C(=O)NCCCC)c1ccc(OCC(=O)OC)c(C(=O)OC)c1 (stereo not given)	.	.	-7.4%	-1.5%	.
CCOc1ccc2c(c1)C(C)=CC(C)(C)N2C(=O)Nc1ccccc1F	?	4.0%	-16.9%	2.0%	4.8
CCCC(C(=O)NC1CCCC1)N(Cc1ccccc1)C(=O)c1snc(C(N)=O)c1N (stereo not given)	8.4%	?	-18.2%	-15.8%	-11.2
Nc1cc2c(cc1Cl)N(Cc1ccccc1)C(=O)CO2	1.9%	22.2%	.	.	2.5
OCCNc1nc(Nc2ccccc2)nc2ccccc12	0.1%	7.8%	-7.1%	-32.1%	.
CC(/C=N/NC(=O)c1ccncc1)=C\c1ccccc1	-22.0%	0.9%	-0.2%	-14.3%	-5.1
O=C(COC(=O)Cc1ccccc1[N+](=O)[O-])Nc1nnc(-c2ccccc2)o1	18.4µM*	-12.2%	.	.	4.5
O=C(N/N=C/c1cc([N+](=O)[O-])ccc1O)c1cccc2cc[nH]c12	?	7.31µM*	3.55µM*	1.41µM*	231.6
CCOCCCNC(=O)/C(C#N)=C/c1cc(Br)c(O)c(Br)c1	11.6µM*	8.2µM*	5.3%	92.5%	?
CCCn1c(N2CCN(Cc3ccc(Cl)cc3)CC2)nc2ccccc21	47.9%	-2.3%	?	11.2µM*	-17.7
CCC1CCc2sc(C(=O)N3CCN(c4ccccn4)CC3)cc2C1 (stereo not given)	?	-1.8%	.	.	-0.4
O=C(Nc1ccc(Cl)cc1)Nc1nnc(CSCc2ccccc2)s1	1.6%	-0.5%	-0.6%	5.4%	-3.3
Cc1ccc(-n2nnnc2SCC(=O)NC2CCCc3ccccc32)c(C)c1 (stereo not given)	?	20.6%	-6.7%	?	-73.0*
Cc1nnc(N/N=C/c2c[nH]c3ccccc23)[nH]c1=O	14.9%	0.7%	0.8%	-13.0%	0.0
CCN(CC(=O)NCc1cccs1)S(=O)(=O)c1ccccc1Cl	10.8%	?	.	.	5.6
CCOC(=O)c1[nH]cnc1C(=O)Nc1cccc(OC)c1	0.5%	-16.4%	1.3%	-16.6%	5.5
C/C(=N\NC(=O)Cc1csc(N2CCOCC2)n1)c1ccc(Cl)c(Cl)c1	13.1%	2.1%	-0.5%	25.3%	-58.1*
Cc1noc(C)c1CN1C(=O)NC(Cc2ccccc2)(Cc2ccccc2)C1=O	27.7%	0.8%	-0.8%	11.2µM*	0.0
SMILES	MCF10A rerep	SW480 rereplic	Gal4-VP16 FLuc	RORgamma inh	IL-1B inflam inh
O=C(CNC(=O)c1ccc2c(c1)OCCO2)N/N=C/c1ccc(O)cc1O	?	?	-3.9%	-11.5%	9.5
S=C(Nc1ccc(Cl)cc1)NC1CC2CCCC(C1)N2C1CCCC1 (stereo not given)	?	23.1µM*	-0.6%	-0.8%	-23.3
CCn1c(N2CCN(C(=S)NC)CC2)nc2ccccc21	19.0%	-4.5%	0.3%	1.5%	-6.9
Cc1ccc(C)c(-n2c(C)cc(/C=N/NC(=O)c3c(C)nc4cc(C)ccn34)c2C)c1	12.3%	-1.5%	14.1µM*	?	0.0
COc1cc2c(cc1OC)C(c1ccc(O)cc1)NCC2 (stereo not given)	-0.3%	-2.1%	.	.	-2.3
Cc1nc2c(C)cccc2cc1C(=O)N/N=C/c1ccc(C(=O)O)cc1	1.9%	-3.7%	4.9%	0.5%	21.6
Cc1ccc(C(=O)c2no[n+]([O-])c2C(=O)c2ccc(C)cc2)cc1	7.31µM*	5.17µM*	?	?	-91.1*
Cc1cc(C)c(OCCOCCN2CCN(C)CC2)c(Cl)c1	5.8µM*	-33.8%	-6.8%	12.9%	0.7
CCN(CC)c1ccc(C(=C2C=CC(=[N+](CC)CC)C=C2)c2ccccc2)cc1	?	?	35.5µM*	2.51µM*	-119.6*
Fc1ccc(C2NC(=S)NC3=C2N2CCC3CC2)cc1 (stereo not given)	13µM*	1.7%	-25.7%	-27.9%	5.0
CCN(CC)c1ccc(C(=O)NNC(=O)CCl)cc1	24.8%	?	-6.6%[10 µM]	37.9%	?
Cc1cc([N+](=O)[O-])ccc1P(=O)(O)c1ccc([N+](=O)[O-])cc1C	-2.2%	-3.0%	.	.	19.3
CC(NC(=O)/C(C#N)=C/c1cccs1)c1ccccc1 (stereo not given)	0.8%	-4.5%	9.7%	?	-29.7
CCN1CCN(CC(=O)N2CCCC(C(=O)c3ccc(Oc4ccccc4)cc3)C2)CC1 (stereo not given)	5.4%	3.2%	?	7.94µM*	-14.3
COc1ccc2[nH]c(=O)c(CN(Cc3cccs3)C(=S)NCC3CCCO3)cc2c1 (stereo not given)	17.9%	-14.0%	-18.5%	38.5%	-3.9
O=C(CNC(=O)c1cccc(F)c1)N/N=C/c1cccs1	-3.1%	-1.5%	4.9%	0.0%	-8.7
Cc1ccc2c(Cl)c(C(=O)N/N=C/c3cccn3C)sc2c1	20.6µM*	1.6%	1.58µM*	1.26µM*	1.8
Cc1cccc(C(=O)NC(=S)NNC(=O)c2cccs2)c1	4.5%	.	-18.1%	?	0.0
O=C(COc1ccccc1)Nc1nnc(-c2ccc(Cl)s2)o1	1.5%	-0.6%	20µM*	12.6µM*	23.0
Cc1cc(=O)oc2cc(OCC(=O)N3c4ccccc4CC3C)ccc12 (stereo not given)	2.51µM*	1.64µM*	-16.6%	?	42.3
C[C@H](CO)N1C[C@H](C)[C@@H](CN(C)C(=O)c2cnccn2)Oc2cc(C#CCC3CCCC3)ccc2S1(=O)=O	.	.	.	.	-4.7
COc1cc2c(cc1OC)C(C)N(C(=O)c1c(-c3ccccc3)noc1C)CC2 (stereo not given)	11.6µM*	?	0.3%	4.4%	66.1
O=C1C=CC(=O)N1c1ccc(O)cc1	10.3µM*	20.6µM*	?	12.6µM*	-7.8
O=C(NCc1cccnc1)Nc1ccc(Br)cc1	-0.7%	0.3%	13.0%	15.9%	-13.2
Cc1cc(OCCOc2cccc3cccnc23)cc(C)c1Cl	23.1µM*	11.3%	-28.7%	20µM*	-12.5
CC1(C)OC2OC3C(CNCCO)OC(c4ccccc4)OC3C2O1 (stereo not given)	1.1%	1.8%	.	.	-1.0
